Assay results taken from PubChem BioAssay (NCI).
The panel holds about 83,000 compounds, 20% with a hit somewhere; the sample as a whole holds those more often.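 How to read the values: 0–100, growth inhibition (40 = 60% inhibited); 0, no net growth; -100 to 0, cell death (-40 = 40% of starting cells died; -100 = all dead).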 A number with no mark means an inactive call. Calls of active or inactive are those of the source. The calls were made as follows: active = growth percent below 10; inactive = the rest.

What follows are compounds tested on UACC-62 melanoma (assay: NCI-60 one-dose screen, 48 h (100 = growth as untreated, 0 = no growth, -100 = all killed)). Details: 10 µM.

SMILES	growth
COc1cc2c(cc1NC(=O)C(Cl)Cl)-c1ccc(NC(=O)C(Cl)Cl)cc1C2	-22.2% (active)
OCC1OC2C(NC(=S)N2c2ccccc2)C(O)C1O (centres undefined)	98.7%
Cc1cc(O)ccc1C1=NN(c2ccc(S(C)(=O)=O)cc2)C(=O)CC1	52.9%
Cc1c(Cl)cccc1NC(=O)CN1CCOCC1	103%
O=C1c2ccccc2C(=O)c2c1ccc(C(Br)Br)c2Cl	47.2%
CC[C@@H](C(=O)[C@@H](C)[C@@H](O)[C@H](C)[C@@H]1O[C@@H]([C@@H](CC)C(=O)N(CC)CC)CC[C@@H]1C)C1O[C@]2(C=CC(=O)[C@]3(CC[C@@](C)([C@H]4CC[C@](O)(CC)[C@H](C)O4)O3)O2)[C@H](C)C[C@@H]1C (some centres undefined)	13%
COc1cc(C(=O)n2nc(-c3cc(OC)c(OC)c(OC)c3)nc2N)cc(OC)c1OC	102%
COc1ccc(C(=O)N2C=Cc3ccccc3C2C#N)cc1 (centres undefined)	92.5%
COc1ccc(-c2nn(-c3cccc(Cl)c3)cc2-c2cc(-c3ccccc3)[nH]c(=O)c2C#N)cc1	35%
CCOC(=O)C1C(C(=O)OCC)C2C(=O)C3C(C(=O)OCC)C(C(=O)OCC)C3C(=O)C12 (centres undefined)	101%
CC1=CC2C(C(O)CC3(C)C2CC(C)C32OCOC23COCO3)C2(C)C/C(=C/O)C(=O)C=C12 (centres undefined)	30.4%
CCN(CC)CCOc1cccc2c1C(=O)c1ccccc1C2=O	95.2%
Cc1c2cnccc2c(C)c2c1oc1ccccc12	53.9%
O=C(Nc1ccc(NS(=O)(=O)c2ccc(F)cc2)cc1)C12CC3CC(CC(C3)C1)C2	92.4%
